PINK1 modulator: changes PINK1 expression; PINK1 immunofluorescence, high-content cytometry, 24 h; AID 624263; 410,000 tested, 0.2% active; Potency, µM (highest dose often 76.6 µM), inactives show top-dose activation (PINK1 increase), hits mostly activators; active = well fitted activation curve with a large enough effect; inconclusive = small, poorly fitted or top-dose-only effect; cell line not stated here; note: potency is the fitted concentration of half-maximal effect; % of control where 0% means no effect; nearly all actives have a fitted effect of over 65% in size
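Stable cell line, 250 cells/well, 12 h attachment; compounds pinned at 5 concentrations, 24 h; CCCP control. Fixed with nuclear dye, primary antibodies 12 h at 10 degrees C, secondary plus cell stain; laser-scanning cytometer read.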
IL-1B inflam inh: inflammasome signaling inhibition, IL-1 beta readout. THP-1 LPS/ATP IL-1B secretion, AlphaLISA, 16 h; stronger effect = lower value. activity change, % at 57.5 µM. 360,000 tested, 4.7% active; in the data active = activity change below about -50%; inconclusive = mostly about -30% to -49%; note: % is set by controls: 0 for no effect and ±100 for the full control effect
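Secreted IL-1B measured by AlphaLISA bead assay after 16 h compound exposure of THP-1 cells; compounds (final up to 57.5 uM) added 1 h before LPS (250 ng/mL) and ATP (1.25 mM) stimulation; lower signal means less secretion.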
ATXN2 expr inh: ATXN2 expression inhibition. Potency, µM (series often up to 57 µM), without a hit: at the top dose activity change, negative = inhibition, usual class: inhibitors. 360,000 tested, 0.72% active. HEK-293 ATXN2-luciferase reporter, luminescence, 24 h; note: potency is the fitted concentration of half-maximal effect; % is set by controls: 0 for no effect and ±100 for the full control effect; nearly all actives have a fitted effect of over 55% in size
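qHTS (up to 57 uM final) was run with 24 h compound exposure of reporter cells at 37 °C. Each well was multiplexed: SteadyGlo luminescence measured ATXN2-luciferase expression after a fluorogenic Gly-Phe-AFC viability readout (25 uM final).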
MCF10A rerep: DNA re-replication induction in MCF 10a cells. 350,000 tested, 2.9% active. AID 624296. MCF 10A DNA re-replication, Hoechst nuclear intensity, 48 h. Potency, µM (top dose mostly 46.1 µM), inactives show at the top dose activity, positive = re-replication, actives largely listed as activators; note: potency is the fitted concentration of half-maximal effect; % of control where 0% means no effect; nearly all actives have a fitted effect of over 50% in size
ATXN viability: cell viability loss in ATXN counter-screen. S2 cells (HEK-293 line with an ATXN2-luciferase reporter) viability, CellTiter-Fluor protease fluorescence, 24 h. Potency, µM (highest dose often 56.7 µM), hits mostly cytotoxic. 400,000 tested, 0.49% active; note: potency is the fitted concentration of half-maximal effect; nearly all actives have a fitted effect of over 40% in size
SW480 rereplic: inducers of DNA re-replication in SW480 colon cancer cells; SW480 DNA re-replication, Hoechst DNA content imaging, 48 h; Potency, µM (series often up to 46.1 µM), for inactives: top-dose re-replication activation, hits mostly activators; 340,000 tested, 1.8% active; AID 624297; note: potency is the fitted concentration of half-maximal effect; % of control where 0% means no effect; nearly all actives have a fitted effect of over 55% in size
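Cells (250 per well) received 23 nL compound or DMSO by pin tool and were kept 48 hr at 37 C, 5% CO2. Nuclei were then stained with Hoechst for 40 min and scanned for DNA content.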
The depositor's hits bear a star; i = inactive; ? = inconclusive; / = not tested or not shown; [ ] = another dose, or the depositor's remark. The list is not random: actives were taken first. Their share in the collection is about 7.1%. Unless noted, calls come from the whole dose curve; as a rule, active = well fitted curve in the direction sought with a large enough effect; inconclusive = small, poorly fitted or top-dose-only effect, or another doubt; inactive = no such curve, though single readings can be large; an effect the other way counts as inactive or inconclusive.

SMILES	PINK1 modulator	IL-1B inflam inh	ATXN2 expr inh	MCF10A rerep	ATXN viability	SW480 rereplic
Cc1ccc(N=Cc2nc(-c3ccc(C)cc3)oc2O)cc1	-1%	-20	/	6.5µM*	i	?
Cc1cc(NC(=O)CCc2nc3cccnc3n2Cc2cccs2)ccc1Br	4%	/	?	/	?	/
COC(=O)c1cccc(C(=O)N2CCc3c(cnc(C)c3CNC(=O)c3ccsc3)C2)c1	-1%	/	/	/	i	/
CCCOc1cccc(C(=O)NC(=S)Nc2cccc(C(F)(F)F)c2)c1	4%[38.3 µM]	-57*	-8%	1%	i	?
COc1ccc(OC)c(-c2cc(Cl)c3c(c2)CC(CNC(=O)/C=C/c2ccccn2)O3)c1 (stereo unspecified)	-1%	/	/	/	i	/
COC(=O)c1cc(S(=O)(=O)N(Cc2ccccc2)C(C)(C)C)c[nH]1	1%	46	-29%	23µM*	i	6.5µM*
CCOC(=O)c1c(NC(=O)CSc2cn(CCNC(=O)c3ccc(OC)c(OC)c3)c3ccccc23)sc2c1CCCC2	1%	/	-10%	/	?	/
CCC(=O)Nc1nc(C)c(-c2csc(Nc3ccc(C(=O)O)cc3)n2)s1	1%	0	6%	12%	i	5%
CCC(=O)OCC(=O)N=c1sccn1Cc1ccccc1Cl	0%	-5	0%	11%	i	-5%
CCN(CC)CCNC1=NCCn2c1cc1cc(OC)ccc12	2%	-76*	?	?	i	?
O=C(NC(=S)Nc1cccc(C(F)(F)F)c1)c1csnn1	5%	-9	-13%	29%	i	6.5µM*
COC(=O)c1ccc(OCC2c3cc(OC)c(OC)cc3CCN2C(=O)c2ccc(OC)cc2)cc1 (stereo unspecified)	15%	/	-25%	/	i	/
O=C1NC(c2ccccc2)=C(c2ccccc2)C1=O	2%	12	10%	-4%	i	-6%
C#CCOCCOCCOCCNc1nc(N2CCN(C(=O)CCCCCCCCCCNC(=O)[C@H]([C@@H](C)CC)n3cc(CCCCCN)nn3)CC2)nc(N2CCN(C(=O)CCCCCCCCCCNC(=O)[C@@H]([C@H](C)O)n3cc(C)nn3)CC2)n1	-1%	-68*	16µM*	?	16µM*	?
CC1=NOC(=O)/C1=C\c1ccc(-c2ccccc2Br)o1	-1%	-96*	?	?	?	-13%
CC(C)OCCCN1CC(=O)N2C(c3ccccc3)c3[nH]c4ccccc4c3C[C@H]2C1=O (stereo partly specified)	1%	-62*	-26%	3%	i	12%
COc1ccc(C(=O)NC2(C(F)(F)F)C(=O)NC(C)=C2C#N)cc1 (stereo unspecified)	4%	/	13%	/	i	/
COCCOC(=O)C1=C(C)NC(C)=C(C(=O)OC(C)C)C1c1cccc([N+](=O)[O-])c1 (stereo unspecified)	0%	-21	?	?	?	9%
CCN(CC)S(=O)(=O)c1cc(NC(=O)CN2C(=O)NC(C)(c3ccccc3)C2=O)ccc1C (stereo unspecified)	2%	6	-16%	25%	i	6%
CCOC(=O)c1c(C)oc2c1c(C=NCC1CCCO1)c(O)c1ccccc12 (stereo unspecified)	1%	-21	3%	?	i	-4%
CC(C)OCCCNC(=O)C(=O)Nc1c2c(nn1-c1ccccc1)CS(=O)(=O)C2	1%	/	7%	/	i	/
CCOC(=O)c1ccc(Nc2nc(C(=O)OCC)nc3ccccc23)cc1	8%	-2	2%	?	i	-1%
C[N+]1(C)[C@@H]2C[C@@H](OC(=O)C(O)(c3cccs3)c3cccs3)C[C@H]1[C@@H]1O[C@@H]12	/	/	3%	/	/	/
Cc1ccc(C(=O)N2N=C(c3ccc(Br)cc3)CC2c2ccccc2O)cc1 (stereo unspecified)	-2%	-94*	?	18µM*	/	10%
Cn1cc(C2CC(c3ccccc3)=NN2C(=O)c2ccccc2)c2ccccc21 (stereo unspecified)	1%	-3	4%	5.8µM*	i	?
SMILES	PINK1 modulator	IL-1B inflam inh	ATXN2 expr inh	MCF10A rerep	ATXN viability	SW480 rereplic
CCC(O)c1nc2ccccc2n1Cc1cc(C)ccc1C (stereo unspecified)	1%	/	/	/	/	/
Cn1c(=O)c2[nH]c(CCCCCCCCc3nc4ccccc4[nH]3)nc2n(C)c1=O	1%	-60*	-37%	?	?	-2%
COc1cc(OC)c2c(-c3ccccc3)cc(=O)oc2c1C(CCN1CCCCC1)c1ccc(N(C)C)cc1 (stereo unspecified)	-1%	-18	?	9%	22µM*	24%
Cc1ccccc1NC(=O)CSc1nc2nccnc2c(=O)n1CCc1c[nH]c2ccccc12	0%	/	/	/	/	/
COc1cc(NC(=O)CC(c2ccc(C)cc2)N2Cc3ccccc3C2=O)cc(OC)c1 (stereo unspecified)	?	/	-5%	/	i	/
COc1ccc(NC(=O)CN(C)C(=O)c2cc(-c3ccc(Cl)cc3)nc3ccccc23)cc1	0%	-7	?	18µM*	?	9%
COc1cccc(-c2cn3c(n2)sc2cc(C(=O)NCCc4ccc(OC)c(OC)c4)ccc23)c1	2%	/	/	/	/	/
Cn1cc(-c2[nH]c3cc(NC(=O)[C@H](N)C4CCCCC4)cc4c3c2C=NNC4=O)cn1	/	/	1.1µM*	/	/	/
S=C1Cc2ccccc2N1	0%	-101*	6.3µM*	?	5.6µM*	?
COc1ccc(NC(=O)Cn2nnc(-c3ccccc3NC(=O)c3cccs3)n2)cc1	6%	-5	?	15µM*	?	?
CCN1CCN(C2=C(NS(=O)(=O)c3ccc(C)cc3)C(=O)c3ccccc3C2=O)CC1	-1%	30	?	12%	?	21µM*
COc1ccc(NC(=O)CCc2c(C)nc3c(-c4ccccc4)c(C)nn3c2C)cc1Cl	1%	/	0%	/	i	/
CC(C)c1onc(C(=O)N2CCN(c3ccccc3)CC2)c1[N+](=O)[O-]	3%	-7	-1%	-7%	i	?
Cc1ccc(C(=O)N2N=C(c3ccccc3O)CC2c2ccccc2)cc1 (stereo unspecified)	6%	1	2%	2%	i	3%
Cc1ccc(Cl)cc1-n1ncc2c(N3CCN(Cc4ccccc4)CC3)ncnc21	0%	/	16µM*	/	18µM*	/
CSc1nc(N(CCO)CCO)c2sc3nc(-c4ccco4)c4c(c3c2n1)CCC4	-3%	-18	?	15µM*	?	?
Cc1cc(C)c(NC(=O)CN(C)S(=O)(=O)c2ccc3c(c2)CCC(=O)N3)c(C)c1	0%	/	9%	/	i	/
OCc1ccc(O)c2ncccc12	?	80	?	?	i	16µM*
Cc1cc2c(cc1S(=O)(=O)Nc1cccc(Cl)c1C)OCCN2C	2%	/	/	/	/	/
Oc1c(C(c2ccccc2)N2CCOCC2)sc2nc(-c3ccco3)nn12 (stereo unspecified)	1%	/	/	/	/	/
Cc1ccc(C)c(Cn2nnc3c(=O)[nH]c(C4CCN(S(=O)(=O)c5ccc(S(=O)(=O)N(C)C)cc5)CC4)nc32)c1	2%	?	24%	4%	i	14%
